Source: PubChem BioAssay (NCATS)
Records with an inconclusive call do not appear. Unmarked numbers belong to inactive results. Calls of active or inactive are those of the source. The call rests on the fitted dose curve.

Test: A High-Content qHTS Against Drug Library for the Identification of Small Molecules that Inhibit DYT1 Early Onset Primary Dystonia-Associated Cell Pathology (AID 1645839)
Details: HEK293 Flp-In EGFP-delE TorsinA, punctate imaging, 48 h; series mostly up to 46.1 µM; % pathology change, negative = correction: at the top concentration
Text: Nicole Calakos M.D., Ph.D.
Duke University School of Medicine, Durham, NC
In DYT1 dystonia due to delGAG in the TOR1A gene, there is a robust and widely replicated finding of TorsinA protein mislocalization caused when the mutant protein is in excess of the wildtype protein (1-7). Stable HEK293 cell lines were created that replicate this phenomenon. Inducible expression of an EGFP-hu delE TorsinA encoding cDNA causes pronounced punctate cellular distribution. […] This phenotypic difference in EGFP-huTorsinA fusion protein distribution serves as an indicator of cell pathology. […] RNAi screen results with the assay were validated in DYT1 patient cell phenotypes, intersected with a known dystonia gene, and led to discovery of new human genetic dystonia associations.
The bioassay described herein is a high-content image screen with two readouts. The "%pathology" readout is the primary qHTS data channel, while the "cellcount" is the counterscreen qHTS channel. Desired active compounds are those that show inhibition in %pathology channel but no activity or minimal toxicity in cellcount readout.
1. Kustedjo, K., Bracey, M.H., and Cravatt, B.F. (2000). […] J. Biol. Chem. 275, 27933 - 27939.
2. Bragg, D.C., Kaufman, C.A., Kock, N., and Breakefield, X.O. (2004). Inhibition of N-linked glycosylation prevents inclusion formation by the dystonia-related mutant form of torsinA. Mol. Cell. Neurosci. 27, 417 - 426.
3. Gonzalez-Alegre, P., and Paulson, H.L. (2004). Aberrant Cellular Behavior of Mutant TorsinA Implicates Nuclear Envelope Dysfunction in DYT1 Dystonia. J. Neurosci. 24, 2593 - 2601.
4. Goodchild, R.E., and Dauer, W.T. (2004). Mislocalization to the nuclear envelope: an effect of the dystonia-causing torsinA mutation. Proc. Natl. Acad. Sci. U. S. A. 101, 847 - 852.
5. Kock, N., Allchorne, A.J., Sena-Esteves, M., Woolf, C.J., and Breakefield, X.O. (2006). RNAi blocks DYT1 mutant torsinA inclusions in neurons. Neurosci. Lett. 395, 201 - 205.
6. Hewett, J.W., Nery, F.C., Niland, B., Ge, P., Tan, P., Hadwiger, P., Tannous, B.A., Sah, D.W.Y., and Breakefield, X.O. (2008). siRNA knock-down of mutant torsinA restores processing through secretory pathway in DYT1 dystonia cells. Hum. Mol. Genet. 17, 1436 - 1445.
7. Calakos, N., Patel, V.D., Gottron, M., Wang, G., Tran-Viet, K.N., Brewington, D., Beyer, J.L., Steffens, D.C., Krishnan, R.R., and Zuchner, S. (2010). Functional evidence implicating a novel TOR1A mutation in idiopathic, late-onset focal dystonia. J. Med. Genet. 47, 646 - 650.
8. Rittiner* JE, Caffall* ZF, Hernandez-Martinez R, Sanderson SM, Pearson JL, Tsukayama KK, Liu AY, Xiao C, Tracy S, Shipman MK, Hickey P, Johnson J, Scott B, Stacy M, Saunders-Pullman R, Bressman S, Simonyan K, Sharma N, Ozelius LJ, Cirulli ET, Calakos N. Functional Genomic Analyses of Mendelian and Sporadic Disease Identify Impaired eIF2alpha Signaling as a Generalizable Mechanism for Dystonia. Neuron. 2016 Dec 21;92(6):1238-1251. doi: 10.1016/j.neuron.2016.11.012. Epub 2016 Dec 8. PMID: 27939583; PMCID: PMC5320521.
High-content, High-throughput Drug Screening Assay
The TorsinA mislocalization assay was modified from the previously published assay to accommodate compound testing in 1536 well format.1 Briefly, Flp-In T-REx 293 cells from Invitrogen in which a single copy of a cDNA is recombined into a specific genomic locus was used to create tetracycline-inducible expression of cDNA encoding either EGFP-hTOR1A (WT) or EGFP-delE hTOR1A (DYT1). WT and DYT1 cells were diluted to a concentration of 2 x 10^5 cells/mL in reduced serum media (DMEM High Glucose containing 1% tetracycline-tested FBS, 2 mM L-Glutamine, and 1% Penicillin/Streptomycin). 4 µl of WT cells and 4 µl of DTY1 cells were added to column 1 and columns 2-48, respectively, of a poly-D-lysine-coated, low base, black, clear bottom 1536 well plate (Corning, Corning, NY) using the BioRAPTR FRD Microfluidic Workstation (Beckman Coulter, Indianapolis, IN). The final cell number was 800 cells/well. […]
Potency means the concentration at half of the fitted maximal effect.

| SMILES | % pathology change, negative = correction | Potency |
| --- | --- | --- |
| Cc1ccc(-c2ccccc2C#N)cc1 | 4.25% |  |
| Nc1ccc(O)cc1 | -0.076% |  |
| COc1cc(NS(=O)(=O)c2ccc(N)cc2)nc(C)n1 | -4.78% |  |
| CCCCC(CC)CNC(=O)CC(C)OC(=O)CCC(=O)O (stereo not given) | 8.13% |  |
| Cc1cc(C(C)(C)C)c(O)c(C(C)(C)C)c1 | 2.4% |  |
| CCCCCCCCCCCCCCCC[N+](C)(C)Cc1ccccc1 |  | 22.4 µM (active) |
| CCN(CC)CCN | 6.28% |  |
| COc1cc2c(cc1OC)C(=O)CC2 | 16.1% |  |
| Nc1c[n+](N2CCOCC2)no1 | -13.5% |  |
| OC(CCCN1CCCCC1)(c1ccccc1)c1ccccc1 | 2.57% |  |
| CC(C)(C)C(=O)OCOC(=O)C1N2C(=O)CC2S(=O)(=O)C1(C)C (stereo not given) | -0.925% |  |
| CCCC(=O)OCOC(=O)C1=C(C)NC(C)=C(C(=O)OC)C1c1cccc(Cl)c1Cl (stereo not given) | 0.527% |  |
| CC(=O)N(CC(O)CO)c1c(I)c(C(=O)NCCO)c(I)c(C(=O)NCC(O)CO)c1I (stereo not given) | -17.3% |  |
| Nc1c(NC/C=C\COc2cc(CN3CCCCC3)ccn2)c(=O)c1=O | 0.275% [at 19.1 µM] |  |
| CC(C)(C)CC(=O)OCC(=O)[C@@]1(O)CC[C@H]2[C@@H]3CCC4=CC(=O)C=C[C@]4(C)[C@H]3[C@@H](O)C[C@@]21C | -24.6% |  |
| COc1cc(OC)nc(O[C@H](C(=O)O)C(OC)(c2ccccc2)c2ccccc2)n1 | -7.27% |  |
| O=C(OCC1(COC(=O)c2cccnc2)CCCC(COC(=O)c2cccnc2)(COC(=O)c2cccnc2)C1O)c1cccnc1 | 0% |  |
| Nc1ccc(C(=O)N2CC3CC(CN(Cc4ccccc4)C3)C2)cc1 | -32.8% |  |
| COC(=O)/C=C(/C)N | 7.97% |  |
| CC(C)=CCC/C(C)=C/CC/C(C)=C/CCC(=O)OC/C=C(\C)CCC=C(C)C | 1.94% |  |

| SMILES | % pathology change, negative = correction | Potency |
| --- | --- | --- |
| CNC(=O)c1cnn(-c2nc(N)c3ncn([C@@H]4O[C@H](CO)[C@@H](O)[C@H]4O)c3n2)c1 | 11.5% |  |
| [O-][n+]1cccc(/C(Cl)=N/OC[C@@H](O)CN2CCCCC2)c1 | -7.94% |  |
| C[C@H]1NCc2cc(-c3ccc4c(=O)c(C(=O)O)cn(C5CC5)c4c3OC(F)F)ccc21 | 10.8% [at 19.1 µM] |  |
| CCOc1c(N2CCOCC2)cnn(C)c1=O | 2.62% |  |
| CCCCN(CCN(CCCC)C(=O)N1CCOCC1)C(=O)N1CCOCC1 | -9.99% |  |
| C[N+](C)(CCOc1ccccc1)Cc1cccs1 | 9.92% |  |
| Cc1[nH]cnc1-c1ccc(Cl)cc1 | -10% |  |
| OCc1cccnc1 | 8.26% |  |
| Cc1cccc(N(C)C(=S)Oc2ccc3c(c2)C2CCC3C2)c1 (stereo not given) | -0.781% |  |
| CCCC(=O)O[C@]1(C(=O)COC(=O)CC)CC[C@H]2[C@@H]3CCC4=CC(=O)CC[C@]4(C)[C@H]3[C@@H](O)C[C@@]21C | 20% [at 19.1 µM] |  |
| CC(C)(C)c1ccc(C(=O)CCCCl)cc1 | 10.6% |  |
| O=C1CCCc2c(O)cccc21 | 3.14% |  |
| CN=C(N)NC(=O)Nc1c(C)cccc1C | 6.4% |  |
| CCCc1ncc(C(=O)O)s1 | -7.09% |  |
| O=C(O)c1ccc(OCCN2CCCCC2)cc1 | 11.1% |  |
| COC(=O)c1c(Cl)c(Cl)c(C(=O)OC)c(Cl)c1Cl | 11.4% [at 91.7 µM] |  |
| CCCCCC[C@@H](CCC)C(=O)O | 8.52% |  |
| CN(C)[C@@H]1C(=O)C(C(N)=O)=C(O)[C@@]2(O)C(=O)C3=C(O)c4c(O)cccc4C[C@H]3C[C@@H]12 | 14.7% |  |
| N#CSCC(=O)O | 6.25% |  |
| COc1cc2nc(Cl)nc(N)c2cc1OC | 4.78% |  |
